6 molecules from PubChem BioAssay (NCI) can be followed below.

Test systems include NCI-H226 lung; NCI-H322M lung; HOP-62 NSCLC; NCI-H460 lung; HOP-92 NSCLC; A549/ATCC NSCLC; 786-0 renal; COLO 205 colon; DU-145 prostate; K-562 leukemia; MALME-3M melanoma; MDA-MB-231 breast; RXF 393 renal; SF-268 CNS; SF-295 CNS; SF-539 CNS; UACC-257 melanoma.
Common to all, as to test: NCI-60 one-dose screen, 48 h (100 = growth as untreated, 0 = no growth, -100 = all killed)
For a further assay, the system named is NCI-H522 lung. As to conditions: 10 µM unless noted.
For a further assay, the system named is NCI-H23 lung. As to conditions: 10 µM.

“And” between values parts separate entries of the source, which are not always exact repeats. Equal values may be shown once. This is part of a sample that, as a whole, favours compounds with a hit. Of some 83,000 tested, about 20% had one in any assay.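 In brief: 96-well plates, 48 h treatment, single concentration, percent growth endpoint.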 The source holds several records for some structures; these can differ, active in one and inactive in another. The source made the active and inactive calls. Rule for the calls: active = growth percent below 10; inactive = the rest.

Regarding `CCCCCCCCCCSC(=N)N`, the growth with NCI-H226 lung (10 µM) was 99.7% (inactive); with NCI-H322M lung (10 µM), 88.7% (inactive); in the assay on HOP-62 NSCLC (10 µM), 68% (inactive); in the assay with NCI-H460 lung (10 µM), 23.8% (inactive); in the assay on HOP-92 NSCLC (10 µM) it was 21.6% (inactive); in the assay on NCI-H522 lung, 45.6% (inactive). For the same molecule, the growth was 77% (inactive) in the assay on A549/ATCC NSCLC (10 µM); 51% (inactive) with 786-0 renal (10 µM); -84% (active) in the assay on COLO 205 colon (10 µM); 79.9% (inactive) in the assay with DU-145 prostate (10 µM unless noted); 11.1% (inactive) with K-562 leukemia (10 µM); 81.3% (inactive) in the assay on MALME-3M melanoma (10 µM). In addition, the growth in the assay on MDA-MB-231 breast (10 µM) was 13% (inactive); in the assay on RXF 393 renal (10 µM unless noted) it was 46.1% (inactive); in the assay on SF-268 CNS (10 µM), 73.9% (inactive); with SF-295 CNS (10 µM), 56.4% (inactive); in the assay with SF-539 CNS (10 µM), 68.4% (inactive); with UACC-257 melanoma (10 µM) it was 29.8% (inactive).
Consider `NC1=C(Cl)C(=O)c2ccccc2C1=O`, for which the growth is 40.7% (inactive) in the assay with NCI-H23 lung; 103% (inactive) in the assay with NCI-H226 lung (10 µM); 98.6% (inactive) with NCI-H322M lung (10 µM); 62.4% (inactive) in the assay with HOP-62 NSCLC (10 µM); 25.3% (inactive) in the assay with NCI-H460 lung (10 µM); 96.8% (inactive) with HOP-92 NSCLC (10 µM). The growth with NCI-H522 lung is 73.6% (inactive); in the assay on A549/ATCC NSCLC (10 µM), 45% (inactive); in the assay on 786-0 renal (10 µM), 106% (inactive); in the assay on COLO 205 colon (10 µM) it was 95.2% (inactive); in the assay with DU-145 prostate (10 µM unless noted) it was 27.1% (inactive); with K-562 leukemia (10 µM), 57% (inactive). The growth with MALME-3M melanoma (10 µM) is -26.3% (active); with MDA-MB-231 breast (10 µM), 72.1% (inactive); with RXF 393 renal (10 µM unless noted) it was 103% (inactive); in the assay with SF-268 CNS (10 µM), 71.7% (inactive); with SF-295 CNS (10 µM) it was 41% (inactive); with SF-539 CNS (10 µM) it was 75.4% (inactive). In addition, the growth in the assay with UACC-257 melanoma (10 µM) is 56.6% (inactive).
With `CCCCCCCCCCCC[N+](C)(C)Cc1ccccc1`, the growth with NCI-H23 lung is 23.8% (inactive); with NCI-H226 lung (10 µM), 55% (inactive); in the assay on NCI-H322M lung (10 µM), 87.7% (inactive); in the assay with HOP-62 NSCLC (10 µM), 28% (inactive); in the assay with NCI-H460 lung (10 µM), 71.9% (inactive); in the assay on NCI-H522 lung, -4.63% (active). Also, the growth with A549/ATCC NSCLC (10 µM) is 70.9% (inactive); in the assay with 786-0 renal (10 µM) it was 28.1% (inactive); with COLO 205 colon (10 µM), 15.7% (inactive); in the assay on DU-145 prostate (10 µM unless noted) it was 24.8% (inactive); in the assay with K-562 leukemia (10 µM), -5.13% (active); in the assay on MALME-3M melanoma (10 µM), -19.2% (active). In addition, the growth in the assay on MDA-MB-231 breast (10 µM) is 25.3% (inactive); in the assay with RXF 393 renal (10 µM unless noted) it was -38.7% (active); in the assay on SF-268 CNS (10 µM) it was 8.3% (active); in the assay with SF-295 CNS (10 µM) it was 46.3% (inactive); in the assay on SF-539 CNS (10 µM), 53.6% (inactive); in the assay on UACC-257 melanoma (10 µM) it was 2.24% (active).
For the molecule `Clc1cc(Cl)c(Cl)nn1`, the growth with NCI-H226 lung (10 µM) is 99.8% (inactive); in the assay on NCI-H322M lung (10 µM), 109% (inactive); in the assay with HOP-62 NSCLC (10 µM), 94.2% (inactive); in the assay with NCI-H460 lung (10 µM) it was 99% (inactive); in the assay on HOP-92 NSCLC (10 µM), 91.9% (inactive); in the assay with NCI-H522 lung, 80.7% (inactive). The growth is 57.9% (inactive) in the assay on A549/ATCC NSCLC (10 µM); 99.4% (inactive) with 786-0 renal (10 µM); 120% (inactive) with COLO 205 colon (10 µM); 115% (inactive) in the assay on DU-145 prostate (10 µM unless noted); 106% (inactive) with K-562 leukemia (10 µM); 109% (inactive) in the assay on MALME-3M melanoma (10 µM). Besides, the growth was 105% (inactive) with MDA-MB-231 breast (10 µM); 122% (inactive) in the assay with RXF 393 renal (10 µM unless noted); 101% (inactive) in the assay on SF-268 CNS (10 µM); 107% (inactive) with SF-295 CNS (10 µM); 100% (inactive) in the assay on SF-539 CNS (10 µM); 70.4% (inactive) with UACC-257 melanoma (10 µM).
`O=c1ccn(C2CC(O)C(COC(c3ccccc3)(c3ccccc3)c3ccccc3)O2)c(=O)[nH]1` (stereo not given): the growth in the assay with NCI-H226 lung (10 µM) was 91.7% (inactive); with NCI-H226 lung (100 µM), 36.2% (inactive); with NCI-H322M lung (10 µM) it was 87.5% (inactive); with NCI-H322M lung (100 µM), 68.8% (inactive); in the assay on HOP-62 NSCLC (10 µM), 89.2% (inactive); in the assay on HOP-62 NSCLC (100 µM) it was 72% (inactive). Moreover, the growth in the assay with NCI-H460 lung (10 µM) is 91.2% (inactive); in the assay with NCI-H460 lung (100 µM) it was 39.4% (inactive); in the assay with HOP-92 NSCLC (10 µM) it was 87.8% (inactive); with HOP-92 NSCLC (100 µM), 25.4% (inactive); in the assay on NCI-H522 lung, 53.6% [100 µM] (inactive); in the assay with A549/ATCC NSCLC (10 µM), 74.8% (inactive). The growth was 44% (inactive) in the assay with A549/ATCC NSCLC (100 µM); 82% (inactive) in the assay with 786-0 renal (10 µM); 65.5% (inactive) in the assay with 786-0 renal (100 µM); 114% (inactive) with COLO 205 colon (10 µM); 59.4% (inactive) in the assay on COLO 205 colon (100 µM); 107% (inactive) in the assay on DU-145 prostate (10 µM). Besides, the growth with DU-145 prostate (100 µM) was 55.7% (inactive); in the assay on K-562 leukemia (10 µM), 79.1% (inactive); with K-562 leukemia (100 µM), 26.5% (inactive); in the assay on MALME-3M melanoma (10 µM) it was 94.4% (inactive); in the assay on MALME-3M melanoma (100 µM), 70.7% (inactive); in the assay with MDA-MB-231 breast (10 µM), 73.5% (inactive). Also, the growth is 66.1% (inactive) in the assay with MDA-MB-231 breast (100 µM); 86.5% (inactive) with RXF 393 renal (10 µM); 36.6% (inactive) with RXF 393 renal (100 µM); 83% (inactive) in the assay on SF-268 CNS (10 µM); 42.9% (inactive) with SF-268 CNS (100 µM); 38.2% (inactive) with SF-295 CNS (100 µM). For the same molecule, the growth in the assay with SF-539 CNS (10 µM) was 97.2% (inactive); in the assay on SF-539 CNS (100 µM), 60.3% (inactive); in the assay with UACC-257 melanoma (100 µM), 55.2% (inactive).
`Cc1cc(NS(=O)(=O)c2ccc(N=Nc3cc(N=Nc4ccc(S(=O)(=O)Nc5cc(C)nc(C)n5)cc4)c4c(NC(=O)C(Cl)Cl)cccc4c3OC(=O)C(Cl)Cl)cc2)nc(C)n1` (tested in a mixture with another compound): the growth in the assay with NCI-H23 lung is 107% (inactive); with NCI-H226 lung (10 µM), 94.6% (inactive) and 96.1% (inactive); with NCI-H322M lung (10 µM) it was 94.9% (inactive) and 87.3% (inactive); in the assay on HOP-62 NSCLC (10 µM), 102% (inactive) and 103% (inactive); in the assay on NCI-H460 lung (10 µM), 109% (inactive) and 103% (inactive); in the assay with HOP-92 NSCLC (10 µM) it was 99% (inactive) and 120% (inactive). Further, the growth was 86.1% (inactive) and 3.96% (active) with NCI-H522 lung; 98.9% (inactive) and 95.2% (inactive) in the assay with A549/ATCC NSCLC (10 µM); 111% (inactive) and 115% (inactive) in the assay on 786-0 renal (10 µM); 109% (inactive) and 113% (inactive) in the assay with COLO 205 colon (10 µM); 118% (inactive) and 110% (inactive) in the assay on DU-145 prostate (10 µM unless noted); 108% (inactive) and 117% (inactive) with K-562 leukemia (10 µM). The growth with MALME-3M melanoma (10 µM) is 101% (inactive) and 94% (inactive); in the assay on MDA-MB-231 breast (10 µM), 81.8% (inactive) and 68.1% (inactive); in the assay on RXF 393 renal (10 µM unless noted), 110% (inactive) and 93% (inactive); in the assay with SF-268 CNS (10 µM) it was 108% (inactive) and 115% (inactive); with SF-295 CNS (10 µM), 86.2% (inactive); with SF-539 CNS (10 µM), 99.3% (inactive) and 108% (inactive). Also, in the assay with UACC-257 melanoma (10 µM), the growth is 101% (inactive) and 92.8% (inactive).
